Laboratory results published in PubChem BioAssay (NCI).
About 83,000 compounds went through this panel and 20% of them were active in at least one assay; those are over-represented in the sample as a whole.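 The test compound was applied at a single concentration to cells in 96-well plates for 48 hours, and percent growth was recorded.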 Unmarked numbers belong to inactive results. Activity calls are given as the source filed them. Rule for the calls: active = growth percent below 10; inactive = the rest.

tested on: HL-60(TB) leukemia; assay: NCI-60 one-dose screen, 48 h (100 = growth as untreated, 0 = no growth, -100 = all killed); details: 10 µM unless noted

Which growth does the source give for `O=C(CSc1nc2ccccc2c(=O)n1CCc1ccccc1)Nc1ccc(S(=O)(=O)Nc2ccc(Cl)nn2)cc1` here?
The growth was 132%.

`COC(=O)N1CCN(CCNCc2ccc(NC(=O)c3ccc(C)c(C#Cc4cnc5cccnn45)c3)cc2C(F)(F)F)CC1` was tested. Which growth did it give?
The growth was -12.3% (active).

With `COc1ccc2c(c1)C=CC1(O2)Oc2ccc(OC)cc2C=C1C` (stereo unspecified) as the compound, how does the growth read?
The growth was -3.1% (active).

With `O=C(/C=C1\C=CN(CCCCF)c2ccccc21)n1ccc2ccccc21` as the compound, how does the growth read?
Its growth is 121%.

Which growth does the source give for `O=C1/C(=C/C2=Cc3ccccc3OC2)SC(=S)N1c1ccc(F)cc1` here?
Its growth is 95.2%.

`COc1ccccc1/C=C/C(=O)c1nnn(-c2ccc(F)cc2)c1C` was tested. Which growth did it give?
The growth was 31.9%.

With `CN1CCN(c2ccc(Nc3nc(NCCCNS(=O)(=O)c4ccc(C(F)(F)F)cc4)c4sccc4n3)cc2)CC1` as the compound, how does the growth read?
Its growth is -47.4% (active).

How did the growth turn out when `CCOc1cccc(/C(N)=N/C(N)=N/c2nc3ccccc3s2)c1` was run?
The growth was 72.2%.

For `CC(=O)C1=C(C)NC(NNc2ccccc2)=NC1c1ccc([N+](=O)[O-])cc1` (stereo unspecified), which growth is on record?
Its growth is 88.3%.

`NC(=O)c1c(NC(=O)c2cccc(C(F)(F)F)c2F)sc2c1CCC(=O)C2` was tested. Which growth did it give?
The growth was 15%.

Which growth does the source give for `O=C1C[C@@H](c2ccccc2)Oc2c(Cc3ccccc3O)c(O)c(Cc3cc(Cc4cc(Cc5ccccc5O)ccc4O)ccc3O)c(O)c21` here?
The growth was 95.1%.

How did the growth turn out when `CN(C)CC(=O)Nc1nc(-c2cccc(NS(=O)(=O)c3cccc4c(N(C)C)cccc34)c2)cs1` was run?
Its growth is 80.8%.

For `Cc1sc2c(c1C)c(=O)nc1c(-c3nc(-c4ccc(F)cc4)no3)n[nH]n12`, which growth is on record?
Its growth is 103%.

With `COc1ccc(/C=N/NC(=O)c2c(N)nn(C)c2Nc2ccccc2)cc1` as the compound, how does the growth read?
Its growth is 15.5%.

For `CCC(CC)N1C(=O)/C(=c2\sc3n(c2=O)C2C(NN=3)N(CC)C(=O)N2CC)c2ccccc21` (stereo unspecified), which growth is on record?
Its growth is -17.8% (active).

`COc1cc(/C=C2/C(=O)Nc3ccc(Cl)cc32)ccc1OCc1ccc(Cl)cc1` was tested. Which growth did it give?
Its growth is 102%.

With `Clc1ccc2oc3c(OCCCn4ccnc4)c4ccccc4nc3c2c1` as the compound, how does the growth read?
Its growth is 73.1%.

Which growth does the source give for `C=C(C)[C@@H]1CC[C@]2(COP(=O)(OCC)OCC)CC[C@]3(C)[C@H](CC[C@@H]4[C@@]5(C)CCCNC(C)(C)[C@@H]5CC[C@]43C)[C@@H]12` here?
The growth was -56.4% (active).

Which growth does the source give for `O=C1[C@@H]2Cc3c([nH]c4ccccc34)[C@H](c3c(Cl)cccc3Cl)N2C(=O)CN1C1CCN(Cc2ccccc2)CC1` here?
Its growth is 29.3%.

How did the growth turn out when `CNC(=O)c1cc(Oc2ccc3c(c2)sc2nc(-c4ccc(N(C)C)cc4)cn23)ccn1` was run?
Its growth is 5.28% (active).

How did the growth turn out when `O=C(O)c1ccc(-n2cc(CNc3cc(F)c(F)c(F)c3)c(-c3ccc(F)cc3)n2)cc1` was run?
Its growth is 103%.

How did the growth turn out when `C=CCn1c(SCC(=O)c2ccc(OC)cc2)nnc1-c1ccc(OC)cc1` was run?
Its growth is 90.8%.

How did the growth turn out when `N#Cc1nc(-c2ccc(Cl)cc2)oc1N1CCC(S(=O)(=O)N2CCOCC2)CC1` was run?
Its growth is 112%.

For `COc1ccc(-c2nc(C#N)c(N3CCC(S(=O)(=O)N4CCOCC4)CC3)o2)cc1`, which growth is on record?
Its growth is 117%.

Which growth does the source give for `O=S(=O)(NC1c2ccccc2C[C@H]1O)c1ccc(Cl)cc1Cl` (stereo partly specified) here?
The growth was 98.1%.

With `Nc1cc(-c2c[nH]c3ccccc23)nc2cc(-c3c[nH]c4ccccc34)nn12` as the compound, how does the growth read?
Its growth is 40.1%.

`O=C(N/N=C/c1ccc(Cl)s1)c1[nH]c2ccc(Br)cc2c1-c1ccccc1` was tested. Which growth did it give?
Its growth is -44.1% (active).

For `CNC(=O)c1cc(N2CCc3cc(NC(=O)Nc4ccc(Cl)c(Cl)c4)ccc32)ccn1`, which growth is on record?
Its growth is 124%.

For `N[C@@H](Cc1cn(-c2c3ccccc3nc3ccccc23)nn1)C(=O)O`, which growth is on record?
The growth was 95.5%.

How did the growth turn out when `CCN1CCN(/C(=N\c2sc(-c3ccccc3)nc2-c2ccccc2)c2ccccc2)CC1` was run?
Its growth is 50.9%.

How did the growth turn out when `COc1ccc(C2c3sc4c(C)cccc4c3Oc3nc(CC(=O)Nc4ccccc4)[nH]c(=O)c32)cc1` (stereo unspecified) was run?
The growth was 146%.

For `CC(C)C(=O)Nc1ccc(-c2nc(-c3cccc(O)c3)c(-c3ccnc(Br)c3)[nH]2)cc1`, which growth is on record?
Its growth is -40.4% (active).

`COc1cccc(N2CCN(c3ncnc4c3[nH]c3ccc(F)cc34)C[C@H]2C)c1` was tested. Which growth did it give?
Its growth is 33%.

`O=C(N/N=C\c1ccc(F)cc1)c1ccc2nc(-c3ccc(Br)cc3)[nH]c2c1` was tested. Which growth did it give?
The growth was 78.8%.

For `CC(C)Sc1nc(NC2CC2)c(C#N)c(-c2ccccc2)n1`, which growth is on record?
Its growth is 112%.

`COc1ccccc1NCc1cccn1Cc1ccc(F)cc1` was tested. Which growth did it give?
Its growth is 104%.
